Screens from PubChem BioAssay.
GLP-1R inv ag = qHTS of GLP-1 Receptor Inverse Agonists (Inhibition Mode); Potency, µM (doses to about 38.3 µM), usual class: inhibitors; actives 1.6% (n = 410,000); HEK293 GLP-1R CRE-luciferase, luminescence, 24 h; GLP-1R form is constitutively active; note: nearly all actives have a fitted effect of over 55% in size
Target sequence (P43220 whole entry, looked up): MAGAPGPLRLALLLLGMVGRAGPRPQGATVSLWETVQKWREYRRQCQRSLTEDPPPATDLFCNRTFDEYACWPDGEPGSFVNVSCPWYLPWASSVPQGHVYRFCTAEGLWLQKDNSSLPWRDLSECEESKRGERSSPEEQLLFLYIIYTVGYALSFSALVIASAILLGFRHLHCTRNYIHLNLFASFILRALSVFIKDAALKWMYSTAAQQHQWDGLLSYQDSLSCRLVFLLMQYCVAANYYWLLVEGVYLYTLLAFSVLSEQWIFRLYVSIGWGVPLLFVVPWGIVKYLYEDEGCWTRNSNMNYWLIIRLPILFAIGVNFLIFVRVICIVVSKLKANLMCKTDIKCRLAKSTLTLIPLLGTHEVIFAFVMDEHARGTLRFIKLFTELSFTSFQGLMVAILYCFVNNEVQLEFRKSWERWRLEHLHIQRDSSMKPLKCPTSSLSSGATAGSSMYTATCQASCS
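Constitutively active GLP-1R drives a cAMP-responsive luciferase in stably transfected HEK293 cells; test compounds are added after overnight (12 h) attachment and left 24 hr, and signal loss in luminescence marks inhibition.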
GLP1R ag = qHTS of GLP-1 Receptor Agonists; HEK293 GLP-1R CRE-luciferase, luminescence, 4-6 h; cells express a hypersensitive GLP-1R form; Potency, µM (top dose mostly 45.6 µM), actives largely listed as activators; actives 0.007% (n = 380,000)
miR-21 reporter = qHTS Assay for Modulators of miRNAs and/orActivators of miR-21 | 340,000 tested, under 10 active | HeLa miR-21 FLuc reporter, luciferase, 48 h | Potency, µM (series often up to 38.3 µM), most hits filed as activators;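 note: miR-21 action dims this reporter so a rising signal means less miR-21 action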
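HeLa miR-21-FLuc reporter line, endogenous miR-21; 2000 cells/well in DMEM/10% FBS; compound titration up to ~40uM final, 48 h, 37 degree Celsius; luciferase detection reagent, 15 min lysis, CCD luminescence.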
PTHR1 ag = qHTS for PTHR1 Agonists: Primary Screen; Parathyroid hormone/parathyroid hormone-related peptide receptor (Homo sapiens), Q03431; HEK293 GP2 PTHR1 cells, GloSensor cAMP luminescence, 1 h; Potency, µM (titrated, usually from 115 µM), hits mostly activators; actives 0.075% (n = 410,000); note: nearly all actives have a fitted effect of over 55% in size
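HEK-293-derived GP2 cells expressing PTHR1 and a GloSensor cAMP reporter, 3,000/well, plated overnight, given luciferin plus IBMX (each 0.5 mM as added) for 1 h at 37 °C, then compound for 1 h at 37 °C. Luminescence was read after 15 min at room temperature.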
Pin1 inhibitor = qHTS Assay to Find Inhibitors of Pin1; Pin1 FP peptide displacement, HiFluor488, 10 min; AID 504891, 2011; Potency, µM (top dose mostly 115 µM), actives largely listed as inhibitors; actives 0.009% (n = 390,000); active = well fitted inhibition curve with a large enough effect in the polarisation, with a control signal flat, not every such curve was filed as active; inconclusive = small, poorly fitted or top-dose-only effect, or effect the other way, or a change in a side signal; inactive = no such curve, though single readings can be large or run the other way; the % refers to the polarisation
Target sequence (Q13526 whole entry, looked up): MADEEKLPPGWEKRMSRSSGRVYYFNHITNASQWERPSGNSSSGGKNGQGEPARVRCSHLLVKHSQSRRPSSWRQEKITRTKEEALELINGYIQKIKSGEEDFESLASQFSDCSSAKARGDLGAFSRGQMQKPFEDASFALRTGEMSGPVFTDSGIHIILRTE
GLP1R cytotox = qHTS of GLP-1 Receptor Inverse Agonists: Cytotox Screen. HEK293 cAMP-luciferase reporter cells, luminescence, 24 h. Potency, µM (highest dose often 38.3 µM), usual class: inhibitors. actives 0.13% (n = 410,000). AID 624418, 2012;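 note: loss of luciferase light is scored as toxicity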
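MLSMR compounds, 24 hr on cells at 37 deg C/5% CO2; luminescence after luciferase reagent (12 min RT). Inhibition counted as the undesired cytotoxic outcome.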
Hits are given with their value; i = inactive; ? = inconclusive; nt = no result shown. In the library only some 1.7% were active in any assay of this set; here they are far more common. Unless noted, calls come from the whole dose curve; as a rule, active = well fitted curve in the direction sought with a large enough effect; inconclusive = small, poorly fitted or top-dose-only effect, or another doubt; inactive = no such curve, though single readings can be large; an effect the other way counts as inactive or inconclusive.

SMILES	GLP-1R inv ag	GLP1R ag	miR-21 reporter	PTHR1 ag	Pin1 inhibitor	GLP1R cytotox
CN1CCN(S(=O)(=O)c2ccc(NC(=O)Nc3cccc(Cl)c3)cc2)CC1	?	i	i	i	i	i
COc1cccc(C(=O)Nc2cccc(C(=O)OCc3cc(=O)n4nc(C5CC5)sc4n3)c2)c1	i	nt	i	i	i	i
CC(C)CNC(=O)c1oc2ccccc2c1COc1ccccc1	5µM	i	i	i	i	i
CN(Cc1ccccc1)c1nc2c(S(=O)(=O)c3cccc(Cl)c3)nnn2c2ccsc12	i	nt	i	?	i	i
CCC(CC)NC(=O)c1oc2ccccc2c1COc1ccccc1	?	i	i	i	?	i
COc1ccc(OC)c(S(=O)(=O)N2CCN(S(=O)(=O)c3ccc4c(c3)OCCO4)CC2)c1	nt	nt	nt	nt	i	nt
O=C1c2cccc(OCC(=O)N3CCCc4ccccc43)c2CCN1Cc1cccnc1	i	i	?	i	i	i
CC[n+]1c(-c2ccc(C)cc2)csc1Nc1c(C)n(C)n(-c2ccccc2)c1=O	8.9µM	i	i	i	i	i
Cc1ccc(NS(=O)(=O)c2ccc(C(=O)N3CCCN(C)CC3)cc2)cc1	5.6µM	i	i	i	i	i
O=C(O)Cc1cc(F)c(S(=O)(=O)N2CCN(S(=O)(=O)c3ccc4c(c3)OCCO4)CC2)cc1F	nt	nt	nt	nt	i	nt
O=S(=O)(c1cccc(C(F)(F)F)c1)N1CCC(c2cc(-c3cccc4ccccc34)n[nH]2)CC1	8.9µM	i	i	i	i	i
Cc1cccc(C)c1NC(=O)CN(C)C(=O)C1CCN(c2ncnc3sc(C)c(C)c23)CC1	?	i	nt	i	i	i
COc1ccc(C2CC(=O)Oc3c(C(CCN4CCOCC4)c4ccc5c(c4)OCO5)c(OC)cc(OC)c32)cc1 (stereo not given)	nt	nt	nt	nt	i	nt
CCCCC[C@@H](C)N1C[C@@H](COCc2ccccc2)Oc2cc(N3CC[C@@H](O)C3)ccc2S1(=O)=O	14µM	i	nt	i	nt	i
O=C1[C@H]2[C@@H](c3ccc(F)cc3)N3C(=O)N(c4cccc(Cl)c4)C(=O)[C@@]3(Cc3ccc(Cl)cc3)[C@H]2C(=O)N1C1CCCCC1	?	i	i	i	i	i
CCOc1ccc(NS(=O)(=O)c2cccc(C(=O)N3CCN(C/C=C/c4ccccc4)CC3)c2)cc1	10µM	i	nt	i	i	i
O=C1[C@H]2[C@@H](c3ccc(F)cc3)N3C(=O)N(c4cccc(Cl)c4)C(=O)[C@@]3(Cc3ccccc3)[C@H]2C(=O)N1C1CCCCC1	5.6µM	i	nt	i	i	i
COc1ccc(Cl)cc1N1C(=O)/C(=C\c2sccc2C)N=C1SCC(=O)NC1CC1	8.9µM	i	i	i	i	i
CCCCCCCOC(=O)C[N+](C)(C)CCOC1CC2CCC1(C)C2(C)C (stereo not given)	?	i	?	i	i	11µM
CCc1cc2c(cc3c(=O)n(CC(=O)NC(C)C)nc(CC)n32)s1	i	nt	i	i	i	i
CCCCOc1ccc(Cn2c(=O)sc3ccccc32)cc1	11µM	nt	i	i	i	i
CCn1c2ccccc2c2cc(CN3CCN(Cc4cc(OC)c(O)c(OC)c4)CC3)ccc21	11µM	nt	i	i	i	i
CCOC(=O)C(=O)Cc1nc(OCc2ccccc2)cc(OCc2ccccc2)n1	10µM	i	nt	i	i	i
CC(C)(C)NC(=O)C(c1c[nH]c2ccccc12)N(C(=O)Cn1nnc(-c2ccc(Cl)cc2)n1)c1ccccc1F (stereo not given)	5µM	i	i	i	i	i
COc1ccc(NC(=S)N2CCCN(Cc3cccc(Cl)c3)C2)cc1	8.9µM	i	i	i	i	i
SMILES	GLP-1R inv ag	GLP1R ag	miR-21 reporter	PTHR1 ag	Pin1 inhibitor	GLP1R cytotox
C/C(=N\NC(N)=S)c1ccc2c(c1)OCCO2	?	i	i	i	i	i
O=C(Oc1ccccc1Cl)c1ccccc1	i	i	nt	i	i	i
O=C1CCCCC1C(O)(C(=O)c1ccccc1)c1ccccc1 (stereo not given)	10µM	i	nt	i	nt	i
CN1C(=S)SC(C)(C)C1N(O)C(=O)Nc1ccc(Cl)cc1 (stereo not given)	?	i	i	i	i	i
COc1ccc(C2NC(=S)N3C(c4ccc(OC)c(OC)c4)NC(=S)N23)cc1OC (stereo not given)	nt	i	nt	nt	nt	nt
COc1ccc(OC)c(C2=Nn3c(nnc3-c3ccccc3C)SC2)c1	nt	nt	nt	nt	i	nt
COc1ccc2cc(C(=O)C3CCCN(Cc4cccc(C)n4)C3)ccc2c1 (stereo not given)	4.5µM	i	i	i	i	3.2µM
OC(CNCc1ccc(-c2ccccc2)cc1)c1ccccc1 (stereo not given)	10µM	?	i	i	i	?
O=C(NCc1nnc(SCc2ccc(F)cc2)n1-c1ccc(F)cc1)C12CC3CC(CC(C3)C1)C2	7.1µM	i	i	i	i	?
CC(=O)c1c(C)[nH]c(C(=O)Nc2nc(C)cs2)c1C	2.2µM	i	i	i	i	i
Cc1cc(Br)ccc1NC(=O)CN(C)C(=O)C1CCN(c2ncnc3sc(C)c(C)c23)CC1	3.2µM	i	nt	i	i	i
Cc1cc(Nc2cccc(Cl)c2)nc(NCc2ccccc2)n1	10µM	i	?	i	?	i
Cc1ccc(C)c(N(C(=O)c2nsc(Cl)c2Cl)C(C(=O)NC2CCCC2)c2ccc(O)cc2)c1 (stereo not given)	5.6µM	i	i	i	i	i
COc1ccc(-c2nc(NC(=O)c3ccco3)sc2C)cc1	?	i	nt	i	nt	i
COc1c(C)cc(Br)cc1C(=O)Nc1ccc(Cc2ccncc2)cc1	10µM	i	i	i	i	i
Clc1ccc(-c2noc(CN3CCOCC3)n2)cc1	i	i	i	i	i	i
CCCCC[C@H](C)N1C[C@@H](COCc2ccccc2)Oc2cc(N3CC[C@@H](O)C3)ccc2S1(=O)=O	10µM	i	nt	i	nt	?
COc1ccc(-c2cn3c(C)c(C(=O)N4CCN(c5ccccc5F)CC4)sc3n2)cc1	?	i	i	i	i	i
COc1cccc2c(C)cc3nnc(SCC(=O)Nc4ccc(C)cc4)n3c12	i	nt	i	i	i	i
Cc1ccc(NC(=S)NCc2cccn2C)cc1	i	i	i	3.5µM	i	i
CCN(CC(=O)Nc1cc(S(=O)(=O)N2CCCCC2)ccc1Cl)Cc1ccccc1	5.6µM	i	nt	i	i	i
Cc1ccccc1CN1CCc2c(OCC(=O)N3CCCc4ccccc43)cccc2C1=O	10µM	i	?	i	i	i
COc1ccc(-c2cn3c(C)c(C(=O)N4CCCc5ccccc54)sc3n2)cc1	8.9µM	i	nt	i	i	i
